# From the supplement of paper PMC10338343
# ± gives the standard deviation.
# Tested on: EfPiwi piRISC loaded with L1MC piRNA (26 nt)
# Experiment: pre-steady-state target cleavage rate (min^-1); auxiliary factor: 500 nM Ephydatia muelleri Gtsf1; guide: L1MC piRNA 5'p-UAACUAAAUACUAUGCAAGCUGUAGG; MIWI and MILI are mouse PIWI proteins and EfPiwi is from a freshwater sponge; tags in brackets are library labels; higher = faster piRNA-guided slicing of the target
# How it was run: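 With or without 500 nM GTSF1 partner protein, 1 nM active affinity-purified piRISC carrying one synthetic guide was mixed with 0.1 nM transcribed, DNA-blocked target RNA library in HEPES–potassium acetate buffer at 33 °C for 0–8 or 0–960 min. Uncleaved targets were sequenced and normalised to depth and to weakly complementary targets, three trials were pooled, and k3 was capped at 0.0001 min^-1. The pre-steady-state cleavage rate came from a burst-and-steady-state fit.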
row,Sequence,pre-steady-state target cleavage rate
1,UCCUGGAUGUCGAACGAUAGUAUUUAGUUA,< 0.0001
2,UCCUGGAUGUCGAACGUUAGUAUCUAGUUA,< 0.0001
3,UCCUGGAUGUGACUUGCAUAGUAUUUAGUUA,0.00497 ± 0.0028
4,UCCUGCUACAGCUUGCAUAGUAUUUAGCUA,0.00339 ± 0.0014
5,UCCUGCUACAGCUUGCAUAGUAUCUAGUUA,0.00723 ± 0.0019
6,UCCUGGAACAGCUUCCAUAGUAUUUAGAAA,0.00411 ± 0.0022
7,UCCUGGAUCAGCUUGCGAUAGUAUUUAGUUA,0.00281 ± 0.0027
8,UCCUGGAUGUCGUUGCAUAGUAGUUUAGUUA,0.0087 ± 0.005
9,UCCUGCUACAUCUUGCAUAGUAUUUAGUUA,0.0423 ± 0.014
10,UCCUGGAACAGCUUGGAUAGUUUUUAGUUA,0.00298 ± 0.0022
11,UCCUGCUACAGCUUGCAUAGUAUAAUGUAA,0.00248 ± 0.002
12,UCCUGCUUCAGCUUGCAAAGUAUUUAGUUA,0.0683 ± 0.018
13,UCCUGGAUGUCGAACGAUAGUAUUAUAGUUA,< 0.0001
14,UCCUGGAUGUCCUUGCAUAGUAUCUAGUUA,0.00775 ± 0.0043
15,UCCUGGAUGUCGAACCAUUGAAUUUAGUUA,< 0.0001
16,UCCUCCUACUGCUUGCAUAGUAUUUAGAUA,0.0056 ± 0.0026
